SMILES strings stand for the structures. “And” between values parts separate entries of the source, which are not always exact repeats. Equal entries are not always repeated. Inconclusive results are not listed. The source made the active and inactive calls. The call rests on the fitted dose curve; in most records, active means well fitted inhibition curve with a large enough effect in the signal ratio, with a control signal flat (not every such curve was filed as active); inconclusive means small, poorly fitted or top-dose-only effect, or effect the other way, or a change in a side signal; inactive means no such curve, though single readings can be large or run the other way; the % refers to the signal ratio.
On the % scale 0 is the no-effect control and ±100 the full control effect.

The target of this test is Retinoic acid receptor RXR-alpha (Homo sapiens) (UniProt P19793). The test can be described thus: qHTS assay for small molecule antagonists of retinoid X receptor alpha signaling (AID 588546). Particulars: HEK293T RXRa-UAS-bla, beta-lactamase ratio, antagonist mode. The source says: NIH Chemical Genomics Center [NCGC] U.S. Environmental Protection Agency [EPA] National Institutes of Environmental Health Sciences [NIEHS] National Toxicology Program [NTP] NCGC Assay Overview The Retinoid X receptor (RXR), a nuclear hormone receptor is expressed in liver, spleen, placenta, epidermis, central nervous system. These receptors are able to form homo and heterodimers with other nuclear receptors and due to this heterodimerizing ability, RXR functions as master regulators producing diverse physiological effects. Three subtypes of RXR exist; alpha, beta and gamma. Retinoid X receptor alpha (RXR-alpha) has potential roles in metabolic signaling pathways, skin alopecia, dermal cysts, cardiac development, insulin sensitization etc. Therefore screening environmental chemicals on RXR-alpha signaling can be used for the studies focused on such therapeutic applications.
Sequence of Retinoic acid receptor RXR-alpha (Homo sapiens) (P19793 whole entry, looked up): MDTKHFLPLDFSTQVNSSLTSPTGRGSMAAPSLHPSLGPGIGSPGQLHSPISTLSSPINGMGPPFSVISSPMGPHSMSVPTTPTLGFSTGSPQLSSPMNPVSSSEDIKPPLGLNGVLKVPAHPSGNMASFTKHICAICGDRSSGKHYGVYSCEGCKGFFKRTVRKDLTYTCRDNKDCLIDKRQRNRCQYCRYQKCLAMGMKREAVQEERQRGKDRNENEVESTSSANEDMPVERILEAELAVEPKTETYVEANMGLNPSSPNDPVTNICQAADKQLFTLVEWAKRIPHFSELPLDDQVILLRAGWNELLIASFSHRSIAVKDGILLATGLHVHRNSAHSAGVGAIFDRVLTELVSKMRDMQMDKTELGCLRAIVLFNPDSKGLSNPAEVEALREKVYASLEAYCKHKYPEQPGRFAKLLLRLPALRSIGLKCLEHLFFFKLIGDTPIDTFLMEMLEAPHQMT
NCGC Assay Protocol Summary Using a beta-lactamase reporter-gene under control of Retinoid X receptor--alpha (RXR-alpha) response element, a cell-based assay [GeneBLAzer (RXR-alpha -UAS-bla assay developed by Invitrogen] was used to measure RXR-alpha ligands signaling. GeneBLAzer RXR-alpha -UAS-bla HEK293T cells were used with assay medium containing 2% charcoal-stripped FBS. The assay was performed in clear bottom black Greiner 1536-well plates. Library compounds were measured for their ability to inhibit the reporter gene activity. Compounds were screened in a titration series in 1536-well format. The fluorescence intensity (405 nm excitation, 460/530 nm emission) was measured using an EnVision plate reader. Data was normalized relative to 9-cis-retinoic acid control (500 nM, 100%), and DMSO only wells (basal, 0%). Concentration-response titration points for each compound were fitted to the Hill equation yielding concentrations of half-maximal inhibition (IC50) and maximal response (efficacy) values. qHTS protocol for RXR-alpha beta-lactamase assay in antagonist mode [Step] [Parameter] [Value] [Description] 1. Reagent; 5 uL; 2500 cells/well 2. Incubation; 37 C for 4 hrs 3. Compounds; 23 nL; 0.59 nM to 92 uM 4. Controls (DMSO); 23 nL 5. Agonist (Stimulator); 1uL; 9-cis-retinoic acid at 500 nM and 100 nM final concentrations 6. Incubation; 37 C for 18 hrs 7. Detection reagent; 1 uL of CCF4-dye 8. Incubation; RT for 2 hrs 9. Detection; Fluorescence; Envision plate reader
(In qHTS, concentration-response curves come from the screen itself.)
With `CCCCC/C=C\C/C=C\CCCCCCCC(=O)O`, the max response is 12.5% (inactive). `IC(I)I`: the max response was 21.1% (inactive) and -13.8% (inactive). In the case of `CCCCCCCC/C=C\CCCCCCCC(=O)O`, the max response is 31.8% (inactive) and 3.81% (inactive).

On to `O=C(O)CCC(=O)C(=O)O`, for which the max response was 8.74% (inactive). Turning to `CC(C)=O`, the max response is 3.03% (inactive). Turning to `Cc1ccccc1`, the max response was -5.8% (inactive) and 14.2% (inactive).

Turning to `C[C@H]1C[C@H]2[C@@H]3CCC4=CC(=O)C=C[C@]4(C)[C@@]3(F)[C@@H](O)C[C@]2(C)[C@@]1(O)C(=O)CO`, the max response is -12.7% (inactive). On to `CC1=C(/C=C/C(C)=C/C=C/C(C)=C/CO)C(C)(C)CCC1`, for which the max response was -17.7% (inactive) and -18.6% (inactive). In the case of `CC1=CCC(C(C)(C)O)CC1` (stereo not drawn), the max response is -18.6% (inactive). For the compound `Nc1ccn([C@H]2CS[C@@H](CO)O2)c(=O)n1`, the max response is 12.8% (inactive). On to `CC(C)(C)NC(=O)[C@@H]1C[C@@H]2CCCC[C@@H]2CN1C[C@@H](O)[C@H](Cc1ccccc1)NC(=O)[C@H](CC(N)=O)NC(=O)c1ccc2ccccc2n1`, for which the Potency was 22.4 µM (active). As to `CCCCCCCC(=O)O`, the max response is 18.1% (inactive) and 2.05% (inactive). Turning to `CC1(C)C(C=C(Cl)Cl)C1C(=O)OCc1cccc(Oc2ccccc2)c1` (stereo not drawn), the max response is -8.16% (inactive) [middle of 4 runs]. As to `CC1=C2[C@@H]([C@H](C)CC[C@H]2/C=C(\C)C(=O)O)[C@H](O)C1`, the max response is -2.22% (inactive). In the case of `O=C(O)CN(CCN(CC(=O)O)CC(=O)O)CC(=O)O`, the max response is -4.8% (inactive) and -20.2% (inactive). On to `CC(O)CO` (stereo not drawn), for which the max response was 9.68% (inactive) and 0.556% (inactive). On to `O=S(=O)(O)O`, for which the max response was -0.45% (inactive) and -13.7% (inactive). Still for that read-out and setting: to `O=CCCCC=O` belongs 27.6% (inactive).

For the origin of these results see PubChem BioAssay (NCATS).
